Compound activity from PubChem.
This is a sample that favours compounds with a hit; in the whole collection about 1.8% have one here.
F508del corr: correctors of CFTR F508del function in bronchial epithelial cells | activity (quench increase), % at 7.58 µM | 0.36% of 350,000 active | AID 720511 | CFBE cells, YFP halide quenching; stimulated with forskolin plus potentiator P3; % fluorescence drop versus neutral controls;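 active = mean added fluorescence quench of at least 8% versus neutral control, with both replicates also reaching 8%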;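 also: cells transiently co-express mutant CFTR-F508del with the halide-sensitive YFP; corrector assay measuring rescue of mutant channel to the surface after 24 h compound exposure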
EWS-Fli block: EWS/Fli transcriptional activity inhibition | 0.67% of 350,000 active | A673 NR0B1-luciferase reporter, viability-normalised | inhibition, % at 12.6 µM;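 active = mean inhibition of at least 50% after viability correction, with every replicate also passing that limit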;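 also: firefly luciferase signal divided by Alamar Blue viability fluorescence both relative to DMSO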
LGR2 inh: inhibitors of bursicon-induced Drosophila LGR2 receptor cAMP signaling. HEK293 LGR2, CRE-luciferase, bursicon-stimulated, 4 h. inhibition, % at 9.99 µM. 0.35% of 380,000 active. AID 720647;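 active = drop in luminescence signal, shown as inhibition above about 50% in the replicate tests, limit read from the data, passing the limit was not always enough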;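 also: agonist challenge used bursicon conditioned medium at about half maximal strength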
PAX8 reporter: inhibitors of PAX8 transcriptional activity in RMG-I cells. inhibition, % at 12.6 µM. RMG-I TPO-luciferase reporter, SteadyGlo, 24 h. 1.2% of 360,000 active. AID 652154;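 active = mean replicate inhibition at least 60% with every replicate also reaching 60%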;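 also: luciferase light reporting Pax8 driven TPO promoter activity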
DNA binder FP: DNA binding small molecules; shares compounds with EWS-Fli block; 2% of 640 active; salmon sperm DNA acridine orange fluorescence polarization; AC35, µM (series often up to 68 µM);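 active = fitted curve reaches a 35% signal fall AC35 below twice the sample's top valid tested dose, actives reach about 48 µM in these data; inactive = the rest, including activity in the rising direction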;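 also: lower polarization ratio signals compound binding to DNA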
Each line names hits and unclear results; the compound was inactive in the other large screens (follow-up assays come after a bar, where shown).

N#C[C@H]1[C@H](c2ccc(-c3ccccc3F)cc2)[C@@H](CO)N1C(=O)c1ccccn1	EWS-Fli block 57 | DNA binder FP inactive
N#C[C@@H]1[C@H](c2ccc(C#Cc3ccc(F)cc3)cc2)[C@@H](CO)N1C(=O)Nc1ccc(F)cc1	EWS-Fli block 75, LGR2 inh 59, PAX8 reporter 103 | DNA binder FP inactive
Cn1c(=O)c2c(nc(NCCCO)n2C/C=C/c2ccccc2)n(C)c1=O	none (no result: F508del corr, EWS-Fli block, PAX8 reporter)
C[C@@H]1CN([C@@H](C)CO)C(=O)c2cc(NS(=O)(=O)c3ccc(F)cc3)ccc2O[C@@H]1CN(C)Cc1ccc(C(=O)Nc2ccccc2N)cc1	EWS-Fli block 54 | DNA binder FP inactive
O=C(Cc1ccncc1)N1C[C@@H]2N[C@H](C1)C2c1ccc(-c2ccccc2)cc1 (some centres not stated)	none
N#C[C@H]1N[C@H](CO)[C@H]1c1ccc(C#Cc2ccc(F)cc2)cc1	EWS-Fli block 53 | DNA binder FP inactive
O=C(Nc1cccc(S(=O)(=O)NCc2ccco2)c1)c1cc(-c2ccc(F)cc2)nc2ccccc12	none (no result: F508del corr)
O=C(Nc1ccc2c(c1)OCO2)c1ccc(Cl)cc1Cl	none (no result: EWS-Fli block)
COc1cc(/C=N\Nc2nc(-c3ccc(C)cc3)c(NC(C)=O)s2)ccc1O	EWS-Fli block 54 | DNA binder FP inactive
C[C@@H]1CN([C@H](C)CO)C(=O)c2cc(NC(=O)CCCCCC(=O)Nc3ccccc3N)ccc2O[C@H]1CN(C)S(=O)(=O)c1ccc(Cl)cc1	EWS-Fli block 52 (no result: PAX8 reporter) | DNA binder FP inactive
COc1ccc(S(=O)(=O)Nc2ccc3c(c2)C(=O)N([C@H](C)CO)C[C@@H](C)[C@@H](CN(C)Cc2ccc(C(=O)Nc4ccccc4N)cc2)O3)cc1	EWS-Fli block 56 (no result: PAX8 reporter) | DNA binder FP inactive
C[C@H](CO)N1C[C@H](C)[C@@H](CN(C)Cc2cccc(F)c2)Oc2cc(-c3ccc(C#N)cc3)ccc2S1(=O)=O	none
O=C(NCCc1ccc(Cl)cc1)c1cnccn1	none
CC(NC(=O)COC(=O)CSc1ccc(F)cc1)c1ccc(F)cc1 (configuration not stated)	none
Nc1nc(Cl)nc(N(c2ccccc2)c2ccccc2)n1	none (no result: F508del corr)
CCOc1ccc(C(=O)OC(C)C(=O)N2CCN(Cc3ccccc3)CC2)cc1 (configuration not stated)	none (no result: PAX8 reporter)
COc1ccc(S(=O)(=O)Nc2ccc3c(c2)C(=O)N([C@H](C)CO)C[C@@H](C)[C@@H](CN(C)CC2CCCCC2)OCCCC[C@H](C)O3)cc1	EWS-Fli block 56 | DNA binder FP inactive
C[C@@H]1CCCCO[C@H](CN(C)Cc2ccc(C(F)(F)F)cc2)[C@H](C)CN([C@H](C)CO)C(=O)c2cc(NC(=O)CCCN(C)C)ccc2O1	EWS-Fli block 67 (no result: PAX8 reporter) | DNA binder FP inactive
N#C[C@@H]1N[C@H](CO)[C@@H]1c1ccc(C#Cc2ccccc2F)cc1	none
CN(C)C(=O)c1ccc(-c2ccccc2[C@@H]2[C@@H](CO)N(C(=O)C3CC3)[C@H]2C#N)cc1	EWS-Fli block 61 (no result: PAX8 reporter) | DNA binder FP inactive
C[C@@H]1CCCCO[C@H](CN(C)Cc2ccc(C(=O)Nc3ccccc3N)cc2)[C@@H](C)CN([C@@H](C)CO)C(=O)c2cc(NS(=O)(=O)c3ccc(Cl)cc3)ccc2O1	EWS-Fli block 59, PAX8 reporter 89 | DNA binder FP inactive
COc1ccc(NC(=O)Nc2ccc3c(c2)C(=O)N([C@H](C)CO)C[C@H](C)[C@H](CN(C)Cc2ccc(C(F)(F)F)cc2)OCCCC[C@@H](C)O3)cc1	none
COc1ccccc1OCC(=O)Nc1cccc(S(=O)(=O)NC2=NCCCCC2)c1	none
Cc1c(Cl)cnc(NC(=O)COC(=O)c2ccc3ncsc3c2)c1Cl	EWS-Fli block 62 | DNA binder FP inactive
COc1ccc(NC(=O)C2CCCO2)cc1 (configuration not stated)	none (no result: F508del corr, EWS-Fli block, LGR2 inh)
C[C@H]1CN([C@@H](C)CO)C(=O)c2cc(NS(=O)(=O)c3ccc(Cl)cc3)ccc2O[C@H]1CN(C)Cc1ccc(C(=O)Nc2ccccc2N)cc1	EWS-Fli block 61 | DNA binder FP inactive
